Results published in PubChem BioAssay.
The source made the active and inactive calls. Unless noted, no rule for the calls is given here.

How the values were obtained:
[1] = system: Wnt5a (protein binding on small-molecule microarray); assay: small molecules binding Wnt5a protein – biophysical, small-molecule microarray, 635/667 nm fluorescence, primary screen (AID 1142); conditions: 635 nm fluorescence, higher = more signal;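 also: fluorescence read at 667 nm with signal to noise per printed feature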
[2] = ATP-based viability of Huh7 replicon cells – cell-based, CellTiter-Glo luminescence, basal, 48 h, cytotoxicity control for HCV replication inhibitor project, primary screen (AID 1143); conditions: higher = more signal, called active from +8 up or from −8 down;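 also: Huh7 hepatoma cells carrying a hepatitis C replication reporter with no stimulus; test concentration not given here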
[3] = Pseudomonas biofilm growth suppression – PAO1 strain, BacTiter-Glo luminescence, LB-PBS, primary screen (AID 1144); conditions: P. aeruginosa PAO1 biofilm, 12 h, higher = more signal
[4] = basal CRE-LacZ reporter activity in PC12 – cell-based, unstimulated, primary screen (AID 1145); conditions: no forskolin, luminescence, 4.5 h, higher = more signal, called active from +8 up or from −8 down
[5] = forskolin-driven CRE-LacZ activity in PC12 – cell-based, CRE-LacZ reporter, forskolin-stimulated, primary screen (AID 1146); conditions: luminescence, 4.5 h, higher = more signal, called active from +8 up or from −8 down;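 also: PC12 cells with 6xCRE LacZ reporter stimulated by forskolin 10 µM; beta-galactosidase reporter signal reflecting CREB driven transcription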
[6] = molecular target: Streptavidin (Streptomyces avidinii) (UniProt P22629); assay: compounds binding control protein streptavidin – biophysical, small-molecule microarray, 635/667 nm fluorescence, artefact control for SMM compound annotation, primary screen (AID 1147); conditions: higher = more signal;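 also: signal reflects streptavidin binding to arrayed compounds as a control protein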
Sequence of Streptavidin (Streptomyces avidinii) (P22629 whole entry, looked up): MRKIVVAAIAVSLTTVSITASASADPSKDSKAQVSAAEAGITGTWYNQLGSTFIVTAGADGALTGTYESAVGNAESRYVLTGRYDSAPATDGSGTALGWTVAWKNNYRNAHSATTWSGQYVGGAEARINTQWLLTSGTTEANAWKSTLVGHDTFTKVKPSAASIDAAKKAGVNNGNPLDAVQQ

[7] = probe aInhba binding on compound microarray – biochemical, small-molecule microarray, 635/667 nm fluorescence, primary screen (AID 1148); conditions: higher = more signal;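 also: score merges 667nm spot fluorescence with signal-to-noise for antibody binding to printed compounds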
Torsin-1A (Homo sapiens) [8] = molecular target: Torsin-1A (Homo sapiens) (UniProt O14656); assay: TOR1A wild-type binding on microarray – cell lysate, small-molecule microarray, lysate, 635/667 nm, primary screen (AID 1149); conditions: COS7 hTOR1A-WT lysate, 635 nm fluorescence, higher = more signal
Sequence of Torsin-1A (Homo sapiens) (O14656 whole entry, looked up): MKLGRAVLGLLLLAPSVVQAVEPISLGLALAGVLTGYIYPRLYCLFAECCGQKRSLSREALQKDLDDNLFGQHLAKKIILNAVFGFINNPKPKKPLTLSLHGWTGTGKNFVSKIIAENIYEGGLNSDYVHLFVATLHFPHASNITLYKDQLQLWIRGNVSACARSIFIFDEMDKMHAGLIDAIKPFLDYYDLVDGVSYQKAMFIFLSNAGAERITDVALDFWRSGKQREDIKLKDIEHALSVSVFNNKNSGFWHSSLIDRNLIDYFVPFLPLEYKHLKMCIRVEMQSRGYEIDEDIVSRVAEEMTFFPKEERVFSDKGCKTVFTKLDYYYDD

Torsin-1A (Homo sapiens) [9] = molecular target: Torsin-1A (Homo sapiens) (UniProt O14656); assay: torsin A mutant lysate binding on microarrays – cell lysate, small-molecule microarray, COS7 lysate, 635/667 nm fluorescence, primary screen (AID 1150); conditions: COS7 hTOR1A mutant lysate, 635 nm fluorescence, higher = more signal;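 also: score pools 667 nm emission and signal to noise measuring lysate protein binding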
[10] = system: Sonic hedgehog protein (Shh); assay: Sonic hedgehog microarray binding compounds – biochemical, small-molecule microarray, 635/667 nm fluorescence, primary screen (AID 1151); conditions: 635 nm fluorescence, higher = more signal;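 also: Shh protein binding to compounds spotted on small-molecule microarray slides; score combines spot fluorescence intensity with signal-to-noise across triplicate slides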
[11] = optical density shifts of acrAB sulA E. coli – strain DRC41, OD650, 48 h, E. coli filamentation inducer project, primary screen (AID 1152); conditions: higher = more signal, called active from +8 up or from −8 down;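 also: E. coli MC1000 strain DRC41 lacking acrAB efflux pump and sulA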
[12] = probe aLefty1 binding on compound microarray – biochemical, small-molecule microarray, 635/667 nm fluorescence, primary screen (AID 1153); conditions: higher = more signal;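 also: score merges spot fluorescence with signal-to-noise ratio from the scanned slide images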
[13] = plasmodial surface anion channel blockers, osmotic lysis – cell-based, P. falciparum Indochina, OD700, 1 h, primary screen (AID 1154); conditions: P. falciparum Indochina infected RBC osmotic lysis, higher = more signal, called active from +8 up or from −8 down
[14] = plasmodial surface anion channel blockers, osmotic lysis – cell-based, P. falciparum Indochina, OD700, 2 h, primary screen (AID 1155);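 also: lysis reports solute entry through the parasite surface anion channel PSAC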; conditions: P. falciparum Indochina infected erythrocytes, higher = more signal, called active from +8 up or from −8 down
[15] = changes in parasitized red cell lysis, either direction – P. falciparum Indochina, OD700, 3 h, PSAC antagonist project, primary screen (AID 1156); conditions: P. falciparum-infected erythrocytes, osmotic lysis, higher = more signal, called active from +8 up or from −8 down
[16] = plasmodial surface anion channel blockers, osmotic lysis – cell-based, P. falciparum Indochina, OD700, 18 h, primary screen (AID 1157); conditions: P. falciparum Indochina infected erythrocytes, osmotic lysis OD700, 18 h; higher = more signal, called active from +8 up or from −8 down
[17] = S6 kinase pathway phospho-S6 level changes – cell-based, A549, cytoblot, luminescence, serum-stimulated, primary screen (AID 1158); conditions: 5 h, higher = more signal;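 also: serum-stimulated A549 lung adenocarcinoma cells; signal is phosphorylated S6 detected by cytoblot immunostaining with HRP secondary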
[18] = molecular target: NADPH oxidase 2 (Homo sapiens) (UniProt P04839); assay: compounds shifting NOX2 Amplex Red fluorescence – cell-based, HEK293-NOX2, PMA-stimulated, NOX inhibitor project, primary screen (AID 1159); conditions: 45 min, higher = more signal, called active from +8 up or from −8 down; also: test concentration not given here
Sequence of NADPH oxidase 2 (Homo sapiens) (P04839 whole entry, looked up): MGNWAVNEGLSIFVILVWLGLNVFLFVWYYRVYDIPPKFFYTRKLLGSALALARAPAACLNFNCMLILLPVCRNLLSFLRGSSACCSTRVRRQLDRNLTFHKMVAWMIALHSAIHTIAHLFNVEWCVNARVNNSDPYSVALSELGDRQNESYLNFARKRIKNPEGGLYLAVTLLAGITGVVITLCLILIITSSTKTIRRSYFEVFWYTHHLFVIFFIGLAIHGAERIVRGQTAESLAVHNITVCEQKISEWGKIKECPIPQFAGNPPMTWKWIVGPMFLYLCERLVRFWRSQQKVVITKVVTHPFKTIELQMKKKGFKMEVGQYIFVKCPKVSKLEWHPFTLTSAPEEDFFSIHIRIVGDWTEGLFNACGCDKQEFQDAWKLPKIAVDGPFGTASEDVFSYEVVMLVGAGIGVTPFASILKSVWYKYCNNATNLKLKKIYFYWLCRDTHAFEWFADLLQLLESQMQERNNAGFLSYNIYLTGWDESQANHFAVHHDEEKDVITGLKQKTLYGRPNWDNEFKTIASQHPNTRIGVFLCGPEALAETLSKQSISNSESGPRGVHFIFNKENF

[19] = molecular target: NADPH oxidase 4 (Homo sapiens) (UniProt Q9NPH5); assay: compounds shifting NOX4 Amplex Red fluorescence – cell-based, HEK293-NOX4, tetracycline-induced, NOX inhibitor project, primary screen (AID 1160); conditions: HEK293-NOX4, Amplex Red H2O2 fluorescence, 45 min; higher = more signal, called active from +8 up or from −8 down
Sequence of NADPH oxidase 4 (Homo sapiens) (Q9NPH5 whole entry, looked up): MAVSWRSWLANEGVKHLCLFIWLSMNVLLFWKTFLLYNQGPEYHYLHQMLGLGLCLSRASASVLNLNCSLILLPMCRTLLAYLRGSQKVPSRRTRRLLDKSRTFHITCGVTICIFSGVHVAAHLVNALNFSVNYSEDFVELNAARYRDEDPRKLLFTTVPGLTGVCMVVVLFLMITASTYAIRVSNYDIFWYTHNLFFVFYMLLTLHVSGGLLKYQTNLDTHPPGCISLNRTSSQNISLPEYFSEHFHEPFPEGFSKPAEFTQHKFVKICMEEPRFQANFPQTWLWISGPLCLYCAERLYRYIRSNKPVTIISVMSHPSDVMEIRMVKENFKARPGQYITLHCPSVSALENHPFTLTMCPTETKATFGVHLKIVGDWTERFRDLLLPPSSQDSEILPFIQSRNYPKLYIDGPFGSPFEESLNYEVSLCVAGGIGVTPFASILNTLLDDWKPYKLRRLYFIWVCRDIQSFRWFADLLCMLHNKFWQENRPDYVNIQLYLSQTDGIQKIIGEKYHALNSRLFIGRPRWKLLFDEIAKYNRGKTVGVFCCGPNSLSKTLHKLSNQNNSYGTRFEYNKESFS

[20] = molecular target: NADPH oxidase 5 (Homo sapiens) (UniProt Q96PH1); assay: compounds shifting NOX5 Amplex Red fluorescence – cell-based, HEK293-NOX5, NOX inhibitor project, primary screen (AID 1161); conditions: HEK293-NOX5, ionomycin, 45 min, higher = more signal
Sequence of NADPH oxidase 5 (Homo sapiens) (Q96PH1 whole entry, looked up): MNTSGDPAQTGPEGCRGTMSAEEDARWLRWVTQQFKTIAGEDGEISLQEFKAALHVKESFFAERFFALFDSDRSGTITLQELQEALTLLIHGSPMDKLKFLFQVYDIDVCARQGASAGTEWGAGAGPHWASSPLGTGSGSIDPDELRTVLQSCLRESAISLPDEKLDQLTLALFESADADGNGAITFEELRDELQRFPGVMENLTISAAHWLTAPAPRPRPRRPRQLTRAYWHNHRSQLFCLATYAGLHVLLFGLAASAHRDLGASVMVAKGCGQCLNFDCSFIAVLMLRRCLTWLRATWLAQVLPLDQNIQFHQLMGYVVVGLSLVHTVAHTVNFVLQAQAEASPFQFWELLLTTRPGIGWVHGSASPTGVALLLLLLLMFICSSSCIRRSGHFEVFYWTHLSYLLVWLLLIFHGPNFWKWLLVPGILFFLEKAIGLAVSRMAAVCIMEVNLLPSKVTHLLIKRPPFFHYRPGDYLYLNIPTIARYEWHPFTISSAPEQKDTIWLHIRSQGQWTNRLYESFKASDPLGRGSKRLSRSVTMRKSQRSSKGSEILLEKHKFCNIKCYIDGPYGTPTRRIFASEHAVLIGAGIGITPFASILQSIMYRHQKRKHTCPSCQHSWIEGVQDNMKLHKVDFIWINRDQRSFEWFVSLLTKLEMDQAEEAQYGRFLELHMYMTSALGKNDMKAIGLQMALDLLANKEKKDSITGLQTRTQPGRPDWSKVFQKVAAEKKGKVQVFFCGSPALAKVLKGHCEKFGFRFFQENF

Structure (SMILES)	composite z-score [1]	z-score [2]	z-score [3]	z-score [4]	z-score [5]	composite z-score [6]	composite z-score [7]	composite z-score (Torsin-1A (Homo sapiens) [8])	composite z-score (Torsin-1A (Homo sapiens) [9])	composite z-score [10]	z-score [11]	composite z-score [12]	z-score [13]	z-score [14]	z-score [15]	z-score [16]	z-score [17]	z-score [18]	z-score [19]	z-score [20]
O=C(NC1CC1)[C@@H]1c2ccccc2C(=O)N(Cc2ccccc2Cl)[C@H]1c1ccc(CO)cc1	0.201	-2.67 (inactive)	-0.764 (inactive)	-0.0888 (inactive)	-1.69 (inactive)	0.384	0.225	0.725	0.941	0.957	4.2 (inactive)	0.208	3.45 (inactive)	0.652 (inactive)	-1.05 (inactive)	0.204 (inactive)	2.67	-1.1 (inactive)	0.54 (inactive)	0.33
COCCOC(=O)N1C(=O)[C@@]2(c3cc(C#CC4(O)CCCCCC4)ccc31)[C@H](c1ccc(OCCO)cc1)N1[C@H](c3ccccc3)[C@H](c3ccccc3)OC(=O)[C@H]1[C@@H]2C(=O)N1CCN(c2ncccn2)CC1	0.499	-0.922 (inactive)	0.517 (inactive)	0.346 (inactive)	0.838 (inactive)	2.07	0.0541	0.782	0.629	1.17	-0.393 (inactive)	0.813	7.73 (inactive)	2.47 (inactive)	0.493 (inactive)	1.12 (inactive)	-0.537	1.61 (inactive)	0.854 (inactive)	1.83
C=CCN1C(=O)[C@@]2(CC=C)N=C(c3ccc(OCCCO)cc3)O[C@H]2c2ccccc21	1.39	-3.88 (inactive)	-0.776 (inactive)	1.13 (inactive)	-2.04 (inactive)	0.26	0.33	0.537	0.658	1.47	1.92 (inactive)	0.547	34.5 (active)	30.9 (active)	3.11 (inactive)	9.88 (active)	1.63	-2.21 (inactive)	0.796 (inactive)	-0.809
CC(=O)n1cc(C(O)C2C=CC3C(=O)N(c4ccccc4)C(=O)C3N2Nc2ccc([N+](=O)[O-])cc2)c2ccccc21 (stereo not given)	0.199	-0.547 (inactive)	-0.197 (inactive)	-0.322 (inactive)	-0.647 (inactive)	0.808	-0.0371	-0.268	0.475	-0.0727	-1.2 (inactive)	0.272	17 (active)	3.57 (inactive)	1.13 (inactive)	0.954 (inactive)	-0.75	-0.808 (inactive)	-2.56 (inactive)	-1.91
CC(C)NC(=O)[C@@H]1c2ccccc2C(=O)N(C2Cc3ccccc3C2)[C@H]1c1ccc(CO)cc1	-0.0402	-1.09 (inactive)	-0.737 (inactive)	0.441 (inactive)	-1.35 (inactive)	0.251	-0.128	-0.232	0.474	0.231	0.814 (inactive)	0.11	3.41 (inactive)	0.119 (inactive)	0.121 (inactive)	0.182 (inactive)	0.0063	-0.402 (inactive)	0.0797 (inactive)	-0.994
COc1cccc(-c2cccc(=O)o2)c1	0.595	0.064 (inactive)	0.77 (inactive)	-0.228 (inactive)	-0.977 (inactive)	0.438	0.177	0.0114	0.698	-0.207	0.0997 (inactive)	0.565	10.4 (active)	1.6 (inactive)	-0.685 (inactive)	0.611 (inactive)	-0.684	0.705 (inactive)	-1.15 (inactive)	-1.47
[N-]=[N+]=Nc1ccccc1[C@@H]1OC(c2ccc(OCCCO)cc2)=N[C@]1(Cc1ccccc1)C(=O)N1CCOCC1	0.546	-3.97 (inactive)	0.617 (inactive)	1.56 (inactive)	-1.42 (inactive)	1.35	0.0658	0.311	0.58	-0.3	0.123 (inactive)	0.391	31.8 (active)	32.1 (active)	2.51 (inactive)	3.91 (inactive)	-0.37	-0.507 (inactive)	-0.36 (inactive)	-1.77
OCCCC1=CC(c2cccs2)N(Cc2cc3c(cc2Br)OCO3)CC1 (stereo not given)	-0.094	-1.18 (inactive)	-0.137 (inactive)	0.0563 (inactive)	-0.056 (inactive)	-0.0072	-0.024	0.155	0.396	1.4	-1.3 (inactive)	0.187	5.53 (inactive)	0.887 (inactive)	-0.281 (inactive)	0.625 (inactive)	-0.684	-0.283 (inactive)	-0.294 (inactive)	-0.768
Cc1ccc([C@@H]2C[C@@H](Sc3ccccc3)[C@H](C(=O)O)CN2S(=O)(=O)c2ccc(C)cc2)cc1	0.387	-0.758 (inactive)	-0.606 (inactive)	-0.676 (inactive)	0.762 (inactive)	1.39	0.122	0.877	0.244	-0.053	-1.07 (inactive)	0.481	1.87 (inactive)	0.835 (inactive)	-1.16 (inactive)	0.759 (inactive)	-0.512	2.06 (inactive)	-1.97 (inactive)	-0.41
